The entries come from a sample that favours hits as a whole.
TTR transcr act: TTR transcription activation, primary screen; activation, % at 16.7 µM; SH-SY5Y TTR promoter Gaussia luciferase, luminescence; 100% = recombinant luciferase protein wells; 92,000 tested, 1.3% active; AID 1117267;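 active means activation above the mean of all tested compounds plus 3 SD, cut at about 9.5% in these data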;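 further: cells exposed to compounds for one day before reading; 0% = median of all test compound wells on the plate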
TTR inh HuH7: decreases TTR transcription in HuH7 cells in activator counter-screen; shares compounds with TTR transcr act; HuH7 TTR promoter-Gaussia luciferase reporter, luminescence; inhibition, % at 16.7 µM; 1,100 tested, 4% active;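 active means average inhibition above the solvent-only control wells' mean plus 3 SD, cut at about 15% in these data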;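 further: 0% = cells with DMSO only and 100% = cells with inhibitor control FD; inhibitors lower well luminescence so higher value means more inhibition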
TTR act confirm: human TTR transcription activation, confirmation. shares compounds with TTR transcr act. SHSY5Y TTR promoter Gaussia luciferase, luminescence; 100% = purified Lucia enzyme wells, no cells. activation, % at 16.7 µM. 1,100 tested, under 10 active;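 active means mean activation above a set limit taken from the earlier primary screen, cut at about 11% in these data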;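 further: 0% = DMSO-treated cells and 100% = recombinant Lucia luciferase without cells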
* marks the source's active call; other numbers are inactive results.

SMILES	TTR transcr act	others
CCOc1ccc(N2C(=O)CC(NCCc3ccncc3)C2=O)cc1 (configuration not stated)	0
CCOC(=O)c1nn(-c2ccccc2)c(=O)cc1SC(C)C	1
CN(CCc1ccccc1)C(=O)c1cccc(NC(=O)Cc2cccc(NC(=O)C3CCN(C(=O)C4CCC4)CC3)c2)c1	-2
Cc1ccc(S(=O)(=O)NC(=O)Nc2nnc(C3CC3)s2)cc1	-1
COc1ccc(S(=O)(=O)N2CCOCC2)cc1NC(=O)c1cc(C)oc1C	0
CCCCC(=O)Nc1ccnc(-c2cccnc2)n1	0
Cc1ccc(NS(=O)(=O)c2ccc(C(=O)NCCN3CCOCC3)cc2)cc1	15*	TTR inh HuH7=-10;TTR act confirm=1
Cc1ncoc1C(=O)Nc1nccs1	10.0*	TTR inh HuH7=-9;TTR act confirm=1
CCOC(=O)C1=CN(Cc2cccc(F)c2)S(=O)(=O)N(CC)C1c1ccc(C(F)(F)F)cc1 (configuration not stated)	0
Cc1coc2c(C)c3oc(=O)c4c(c3cc12)CCCC4	12*	TTR inh HuH7=-6;TTR act confirm=0
COc1ccc(CNC(=O)CN(Cc2ccco2)C(=O)CNS(=O)(=O)c2ccccc2)cc1	1
Cc1[nH]c(=O)[nH]c(=O)c1/C=N/NC(=O)[C@H](CC(C)C)NC(=O)OC(C)(C)C	-1
CCCCNC(=O)C1(C)CCC(=O)N1CCOC (configuration not stated)	13*	TTR inh HuH7=-8;TTR act confirm=-1
COC(=O)c1ccccc1NC(=O)NC1CCCC1	15*	TTR inh HuH7=-2;TTR act confirm=-1
CCCOc1ccc(N2C(=O)CC(SC(=NC)Nc3ccc(F)cc3)C2=O)cc1 (configuration not stated)	0
CC(=O)c1c(O)cc(C(C)C)n(-c2ccccc2)c1=O	-1
O=c1[nH]c(C2CCN(S(=O)(=O)c3ccc(S(=O)(=O)NC4CC4)cc3)CC2)nc2c1nnn2Cc1cccc(F)c1	-1
O=C(NC1CCCCC1)O[C@H]1CC[C@@]23CCCN2C(=O)CCC[C@H]3C1	0
NC(=NCCc1ccc(Cl)cc1)NS(=O)(=O)c1ccccc1	8
O=C(Nc1nnc(-c2ccccc2)o1)c1nc2ccccc2s1	15*	TTR inh HuH7=-12;TTR act confirm=2
COCC(C)N1CCC(Oc2cccc(C(=O)NCCc3ccccc3)c2)CC1 (configuration not stated)	-1
O=C(CSc1cc(Cl)ccc1Cl)N/N=C/c1ccc[nH]1	-2
COc1ccc(S(=O)(=O)N2CCOCC2)cc1NC(=O)C1CC1	1
O=C(c1nc2nc(-c3ccccc3)cc(C(F)(F)F)n2n1)N1CCCCC1	11*	TTR inh HuH7=-3;TTR act confirm=0
CCN(C(=O)CSc1ccc2ccccc2c1)C1CCS(=O)(=O)C1 (configuration not stated)	2
SMILES	TTR transcr act	others
CCOc1ccccc1NC(=O)CN(C)S(=O)(=O)c1ccc2[nH]c(=O)oc2c1	12*	TTR inh HuH7=-21;TTR act confirm=0
Cc1ccc(NC(=O)CSC2=NN3CCCC(=O)N=C3S2)c(C)c1	0
O=C(Oc1cccc2ccccc12)c1ccccc1	0
COc1ccccc1CN1CC(C(=O)NCCc2ccc(C)o2)CCC1=O (configuration not stated)	-1
COC(=O)[C@]12C[C@H](CC(=O)NCc3cccc4ccccc34)C(=O)N(Cc3cccc4ccccc34)C1=C[C@H](C(C)C)O[C@@H]2C1CC1	-2
O=C1CN(C(=O)NCC(=O)N[C@H](C(=O)O)c2ccccc2)c2ccccc2N1	1
O=C(NC1CCCCC1)C(CCc1ccccc1)N1CCc2ccccc2C1 (configuration not stated)	1
CC(=O)c1ccccc1C(=O)N1CCCC(CCC(=O)N2CCN(c3ccccn3)CC2)C1 (configuration not stated)	-1
CCOc1ccc(N=C2SCC(=O)N2CC)cc1	18*	TTR inh HuH7=-11;TTR act confirm=0
COc1ccc(C(=O)NNC(=O)C(=O)Nc2ccc(C)c(Cl)c2)cc1	1
Cc1ccc(NC(=O)CSCC(=O)N(C)CC(=O)Nc2cccc(F)c2)cc1	-1
O=C1CN(C(=O)c2ccccn2)c2ccccc2N1	0
O=C(NCCc1ccc(Cl)cc1)c1ccc(CS(=O)Cc2ccccc2Cl)o1 (configuration not stated)	15*	TTR inh HuH7=1;TTR act confirm=0
CSc1ccccc1C(=O)Nc1nccs1	-1
Cc1c(S(=O)(=O)c2ccccn2)c(N)n(Cc2cccc(Cl)c2)c1C	-1
C[C@H](CO)N1C[C@H](C)[C@@H](CN(C)S(C)(=O)=O)Oc2ccc(NS(=O)(=O)c3cn(C)cn3)cc2C1=O	-1
CCNC(=O)COC(=O)c1cc(=O)[nH]c2ccccc12	0
CCN(C(=O)CSc1nnc(C)n1Cc1ccccc1)C1CCS(=O)(=O)C1 (configuration not stated)	10*	TTR inh HuH7=-5;TTR act confirm=1
CCNC(=O)Cc1ccc(Br)cc1	3
Cc1ccc(S(=O)(=O)N2CCNC(=O)C2)c(C)c1	6
O=C(c1cc2nc(-c3ccccc3)cc(C(F)(F)F)n2n1)N1CCCC1	-1
COc1ccc(C2(C)NC(=O)N(CC(=O)N(c3ccccc3)C3CCS(=O)(=O)C3)C2=O)cc1 (configuration not stated)	-1
COC(=O)c1cc(Cl)cc(Cl)c1OS(=O)(=O)N(C)C	0
CCOC(=O)C(Cc1ccc(O)cc1)NC(=O)CNC(=O)C(CC(C)C)NC(=O)OC(C)(C)C (configuration not stated)	30*	TTR inh HuH7=-1;TTR act confirm=-1
Cc1ccc(NC(=O)CN(C)C(=O)COc2c(Cl)cc(Cl)c3ccc(C)nc23)cc1	13*	TTR inh HuH7=-42;TTR act confirm=0
SMILES	TTR transcr act	others
COc1ccc(-c2[nH]c(-c3ccc(C)cc3)nc2SCC(=O)Nc2nccs2)cc1	10*	TTR inh HuH7=-12;TTR act confirm=-1
COc1ccc(CC(=O)NNC(=S)NC(=O)c2cc(OC)c(OC)c(OC)c2)cc1	-1
C/C(=N/NC(=O)c1cccs1)c1cccs1	1
Cc1ccc(C(C)C)c(O)c1	4
O=C1C(=O)N(Cc2ccc(-c3ccccc3)cc2)c2ccc(OC(F)(F)F)cc21	-3
Cc1c(C(=O)Nc2ccc(-c3nnc4n3CCCCC4)cc2)oc2c1ccc1ccccc12	-2
CC(=NCc1ccccc1)C1=C(O)COC1=O	-4
Cc1ccc(NC(=O)C(=O)N2CCCC2)cc1Cl	1
COc1cccc(C(C)(O)c2nc(-c3cccc(C(=O)O)c3)cs2)c1 (configuration not stated)	2
CN(CCc1ccccc1)C(=O)c1cccc(NC(=O)Cc2cccc(NC(=O)C3CCN(C(=O)C4CCCCC4)CC3)c2)c1	-2
COC(=O)c1[nH]c2cccc(OC)c2c1NC(=O)CCN1CCN(c2ccccc2F)CC1	-4
CC(C)OC(=O)/C(=C\c1ccccc1)NC(=O)c1ccccc1	0
O=C1NC(Cc2ccccc2)c2nc3ccc(F)cc3c(=O)n2-c2cc(Cl)ccc21 (configuration not stated)	-3
COc1ncnc2c1ncn2CCCN(C)Cc1ccco1	-1
CC(C)C[C@@H](COc1ccccc1)N1CCN(C)CCC1=O	3
CCN(CC)CCNC(=O)C(=O)Nc1cc2c3c(c1)CC(=O)N3CCC2	6
Cc1ccc(S(=O)(=O)N(C)C)cc1NC(=O)CSc1ccc2c(c1)OCCO2	2
O=C(/C=C/C(=O)NCc1cccs1)NCc1cccs1	-1
CCOCCOC(=O)COC(=O)c1ccccc1NC(=O)c1ccccc1	12*	TTR inh HuH7=-12;TTR act confirm=1
COc1cc(-c2csc(N3CCC(C(N)=O)CC3)n2)cc(OC)c1OC	2
CC(=O)OCC=C1CCC2C3CC(C)C4=CC(=O)CCC4(C)C3C(O)CC12C (configuration not stated)	-2
COc1cccc(OC)c1C(=O)OCC(=O)Nc1cccnc1Cl	-1

Screening data (PubChem)
